High-throughput results as filed in PubChem.
The list is not random: actives were taken first. Their share in the collection is about 19%.
HepG2 tox: kills HepG2 cells in TGF-b inhibitor counter-screen | HepG2 CAGA-GFP viability, ATP luminescence, 18 h | Potency, µM (titrated, usually from 46.1 µM), for inactives: top-dose activity change, negative = cytotoxicity, most hits filed as cytotoxic | 410,000 compounds, 0.76% hits; also: potency is read from the fitted curve at half-maximal effect
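CellTiter-Glo luminescence gave cytotoxicity after 18 hours at 37 degrees C. The cells were HepG2 CAGA-GFP in 1% FBS DMEM, stimulated with 500 pg/mL TGF-beta after compound addition. %Activity was normalised to no-cell wells (complete cell-killing) and DMSO (no toxicity), and curves were fitted and classified.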
TGFb inhibitor: blocks TGF-b signaling; AID 588855; 410,000 compounds, 1.2% hits; HepG2 CAGA-GFP TGF-b/SMAD3 reporter, GFP fluorescence, 18 h; TGF-beta stimulated, 500 pg/mL final; Potency, µM (doses to about 46.1 µM), inactives show at the highest dose activity, negative = inhibition, most hits filed as inhibitors; also: potency is read from the fitted curve at half-maximal effect; % is scaled to controls: 0 for no effect and ±100 for the full control effect; nearly all actives have a fitted effect of over 65% in size
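Inhibition was scored as loss of TGF-beta-induced (500 pg/mL final, 18 hours, 37 degrees C) GFP in HEPG2 cells carrying a CAGA-GFP reporter, in DMEM with 1% FBS. Well GFP was summed per cell; Activity was normalised to unstimulated and stimulated DMSO wells, then concentration-response fitting.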
DT40 TDP1 no CPT: qHTS for Inhibitors of human tyrosyl-DNA phosphodiesterase 1 (TDP1): qHTS in cells in absence of CPT | DT40 Tdp1-/- hTDP1 cells, no CPT, ATP luminescence, 48 h | Potency, µM (highest dose often 46.2 µM), for inactives: at the top dose activity change, negative = growth inhibition, most hits filed as inhibitors | 420,000 compounds, 15% hits; also: potency is read from the fitted curve at half-maximal effect; % is scaled to controls: 0 for no effect and ±100 for the full control effect; nearly all actives have a fitted effect of over 55% in size
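Seeded 400 DT40-hTDP1 cells/well (vehicle DMSO, no 20 nM CPT); pinned compounds; ≥48 hr at 37 °C; CellTiter-Glo luminescence as viability measure.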
TDP1 cell CPT: DT40-hTDP1 cell growth loss with CPT. 420,000 compounds, 12% hits. Potency, µM (top dose mostly 46.2 µM), for the others: at the top dose activity change, negative = growth inhibition, actives largely listed as inhibitors. chicken DT40 Tdp1-/-;hTDP1 cells + 20 nM CPT, ATP luminescence, 48 h; also: potency is read from the fitted curve at half-maximal effect; % is scaled to controls: 0 for no effect and ±100 for the full control effect; nearly all actives have a fitted effect of over 55% in size
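Cell growth measured by CellTiter-Glo luminescence after a minimum 48 h, 37 C compound exposure with 20 nM CPT in Tdp1-knockout DT40 cells stably expressing hTDP1, seeded 400/well; qHTS titration format.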
IL1B secr inh: inflammasome signaling inhibition, IL-1 beta readout. 360,000 compounds, 4.7% hits. activity change, % at 57.5 µM. THP-1 LPS/ATP IL-1B secretion, AlphaLISA, 16 h; active compounds read low; in the data active = activity change below about -50%; inconclusive = mostly about -30% to -49%; also: % is scaled to controls: 0 for no effect and ±100 for the full control effect
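Secreted IL-1B measured by AlphaLISA bead assay after 16 h compound exposure of THP-1 cells; compounds (final up to 57.5 uM) added 1 h before LPS (250 ng/mL) and ATP (1.25 mM) stimulation; lower signal means less secretion.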
ASM inhibitor: inhibitors of human secretory acid sphingomyelinase; placental ASM, HMU-PC fluorogenic substrate, 60 min; Potency, µM (highest dose often 57.5 µM), for the others: top-dose activity change, negative = inhibition, hits mostly inhibitors; 340,000 compounds, 0.006% hits; P17405; also: potency is read from the fitted curve at half-maximal effect
Target sequence (P17405 47-631 limits assumed): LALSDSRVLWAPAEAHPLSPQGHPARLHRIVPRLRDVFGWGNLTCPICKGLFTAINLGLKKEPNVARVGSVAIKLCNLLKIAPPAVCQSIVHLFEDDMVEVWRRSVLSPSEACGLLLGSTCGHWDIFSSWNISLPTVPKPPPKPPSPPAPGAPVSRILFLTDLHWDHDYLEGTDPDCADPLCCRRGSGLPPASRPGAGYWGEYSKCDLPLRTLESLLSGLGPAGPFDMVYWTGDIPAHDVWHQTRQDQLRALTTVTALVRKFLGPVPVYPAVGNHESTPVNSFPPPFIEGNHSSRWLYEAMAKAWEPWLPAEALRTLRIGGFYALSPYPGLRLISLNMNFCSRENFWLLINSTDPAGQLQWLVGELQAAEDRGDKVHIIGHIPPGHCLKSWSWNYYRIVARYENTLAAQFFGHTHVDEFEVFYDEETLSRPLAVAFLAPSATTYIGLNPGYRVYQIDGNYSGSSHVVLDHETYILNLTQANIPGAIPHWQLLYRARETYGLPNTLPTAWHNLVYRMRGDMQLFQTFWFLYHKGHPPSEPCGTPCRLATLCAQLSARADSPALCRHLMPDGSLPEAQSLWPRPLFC
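Fluorogenic HMU-PC substrate (9 uM final) is turned over by placental ASM in 60 min at 37 C after a 10 min compound preincubation. Reaction ended by alkaline stop (pH 10), with fluorescence read at 386/447 nm.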
Active calls of the source: *; ? = inconclusive; / = no result shown. Unless noted, calls follow the shape of the dose curve; as a rule, active = well fitted curve in the direction sought with a large enough effect; inconclusive = small, poorly fitted or top-dose-only effect, or another doubt; inactive = no such curve, though single readings can be large; an effect the other way counts as inactive or inconclusive.

SMILES	HepG2 tox	TGFb inhibitor	DT40 TDP1 no CPT	TDP1 cell CPT	IL1B secr inh	ASM inhibitor
O=C(CNC(=O)c1ccc(OC(F)F)cc1)Nc1cccc(S(=O)(=O)N2CCCC2)c1	-1.1%	-9.8%	-10.6%	-21.1%	4.6	-2.8%
CC(=O)c1cccc(Nc2cc(C)nc3c(C)cc(C)cc23)c1	-44.1%	?	14.6µM*	?	-52.6*	-1.8%
COc1ccc(/C=C/C(=O)Nc2ccccc2F)cc1S(=O)(=O)N1CCOCC1	-24.9%	-15.9%	-17.1%	?	-87.9*	-3.8%
O=C(Cn1c(O)c(/C=C2\C=Nc3ccc(Br)cc32)sc1=O)N1CCCC1	-41.4%	4.7%	?	20.6µM*	?	-1.0%
Cc1cc(C)cc(OCC(=O)N(Cc2ccc(Cl)cc2)CC2CCCO2)c1 (stereo not drawn)	-33.0%	?	?	?	/	/
CCc1cccc(C)c1NC(=O)Cn1c(=O)n(-c2cccc(C)c2)c(=O)c2c1c1cc(C)ccc1n2C	5.7%	-16.7%	-13.4%	?	/	/
CCc1cccc(NC(=O)CSc2nnc(-c3cc4occc4n3C)n2-c2ccccc2C)c1	-6.5%	-18.8%	?	?	/	/
O=C(NCCCN1CCOCC1)C1COc2ccccc2O1 (stereo not drawn)	-6.4%	3.6%	-0.9%	-5.6%	-2.6	-1.1%
O=C1C[C@@H]2c3c(cccc3CN1Cc1ccccc1F)C[C@@H](O)[C@H]2O	-2.2%	-8.1%	-2.7%	-1.1%	28.4	0.7%
COc1ccc(CCN2CC(C(=O)N(C)Cc3ccccn3)CCC2=O)cc1 (stereo not drawn)	6.4%	2.9%	-10.5%	-10.3%	10.9	/
Cc1ccc(Cl)cc1N1CCN(S(=O)(=O)c2ccc3c(c2)CC(C)N3C(=O)C2CCC2)CC1 (stereo not drawn)	13.3%	8.9%	?	-25.9%	/	/
C#CCOCCOCCOCCNc1nc(N2CCN(C(=O)CCCCCCCCCCNC(=O)Cn3cc(CCCCCN)nn3)CC2)nc(N2CCN(C(=O)CCCCCCCCCCNC(=O)Cn3cc(C[C@@H](C)O)nn3)CC2)n1	-39.0%	?	?	?	-77.4*	-4.0%
COc1ccc(N2CCN(C(=O)CCS(=O)(=O)c3cc(Br)cc4c3N(C(=O)C3CC3)CC4)CC2)cc1	-4.4%	-22.0%	-16.6%	-7.5%	/	/
COc1ccc(-c2cnnc(N/N=C/c3ccc(O)c(OC)c3)n2)cc1	-41.8%	-12.9%	5.17µM*	5.17µM*	-27.5	-6.1%
COc1ccc2cnn(-c3ccccc3C)c(=O)c2c1OC	-24.7%	-1.8%	7.31µM*	10.3µM*	19.8	3.7%
COC(=O)[C@H]1C[C@H]1[C@@H](NC(=O)c1ccc[nH]1)c1ccccc1	-0.7%	9.4%	0.7%	-1.0%	51.9	-0.7%
O=S(=O)(c1ccc(NC(=S)N2CCN(c3ccc(O)cc3)CC2)cc1)N1CCOCC1	0.3%	6.2%	11.6µM*	?	4.8	-4.6%
Cc1ccc2c(c1)C1(SC(C)C(=O)N1c1ccc(Cl)cc1)C(=O)N2 (stereo not drawn)	0.8%	-12.2%	4.11µM*	6.51µM*	36.7	/
COc1ccc(-c2nc3ccc(C(=O)NCC(OC)OC)cc3nc2-c2ccc(OC)c(OC)c2)cc1OC	-1.5%	-2.8%	?	?	-7.2	13.9%
CC(=O)N(C)Cc1ccc(C(=O)CCl)cc1	7.5%	-16.0%	0.92µM*	1.03µM*	-105.8*	-0.3%
CNNC(=S)NCCC1=CCCCC1	-21.3%	-16.7%	1.7%	-11.6%	4.0	5.5%
c1ccc2[nH]c(-c3ccc4c(c3)OCO4)nc2c1	-64.2%	3.1%	18.4µM*	?	/	2.4%
CC/C(=N\NC(=O)c1nnn(-c2nonc2N)c1CN(C)c1ccccc1)c1ccccc1	4.7%	-4.9%	-32.8%	-22.6%	-4.2	0.8%
CC(C)Cn1c(N)c(C(=O)CSc2ncn[nH]2)c(=O)n(C)c1=O	1.1%	16.0%	?	-28.4%	33.0	5.4%
